Source: PubChem BioAssay (NCATS)
“And” between values parts separate entries of the source, which are not always exact repeats. Equal entries are not always repeated. Inconclusive results are not listed. The source made the active and inactive calls. Calls follow the shape of the dose curve; as a rule, active = well fitted cell-killing curve with a large enough effect; inconclusive = small, poorly fitted or top-dose-only effect; inactive = no such curve, though single readings can be large or run the other way.

Assay: qHTS of pediatric cancer cell lines to identify multiple opportunities for drug repurposing: Confirmatory screen for Rh41 cells (AID 1347123);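 also: 48 h compound exposure; nearly all actives have a fitted effect of over 60% in size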
Conditions: Rh41 rhabdomyosarcoma cells, viability/cytotoxicity qHTS; series mostly up to 45.9 µM; activity change, negative = cytotoxic: at the top concentration
From the text: Drug repurposing or repositioning has been offered as a strategy for drug development in oncology programs. This approach has special potential for childhood cancers and other rare or orphan diseases, where the expected return on new drug development has been a disincentive to pharmaceuticals.
In this project we exploit the poly-pharmacology of drugs to discover new indications via phenotypic screening of a panel of 19 well-characterized cell lines derived from solid tumors seen in children and adolescents. The goal is to identify approved drugs with previously unrecognized anticancer properties that has the potential to reveal new mechanisms and biological processes involved in carcinogenesis or drug resistance. We employed a titration-based paradigm (quantitative high-throughput screening or qHTS), where all compounds were tested at multiple concentrations for their effect on cell viability. Concentration-response curves (CRCs) were derived directly from the primary screen, and both potency and efficacy values were used to identify compounds with robust bioactivity profiles. We screened the NIH Chemical Genomics Center (NCGC) Pharmaceutical Collection (NPC) and Mechanism Interrogation Plate (MIPE) small molecule collections of approved and investigational compounds against these cell lines; and measured metabolically active cells after 48 hours of compound treatment as a proxy for cell viability.
Assay Submitter: Nathalia J. Martinez, National Center for Advancing Translational Sciences, National Institutes of Health, Rockville, MD, USA; email: natalia.martinez@nih.gov
[1] Shen, M et al. Quantitative high-throughput phenotypic screening of pediatric cancer cell lines identifies multiple opportunities for drug repurposing. Oncotarget 2017 Dec 19;9(4):4758-4772. PMID 29435139.
The cells were obtained from University of North Carolina (UNC), Pediatric Preclinical Testing Program (PPT), and Coriell Institute (CI).
qHTS cell viability assay:
Cells were assayed in growth media at a density of 500-1,000 cells/well. Five microliters of cells were dispensed into 1,536-well, white, solid-bottom, TC-treated plates (Greiner Bio One) using a multidrop dispenser and incubated at 37 degrees C, 5% CO2, under a humidified atmosphere for 5 hours. Twenty-three nanoliters of compounds and controls (neutral control DMSO or positive control bortezomib at final concentration of 2.3 µM) were subsequently transferred by Kalypsys pintool. For primary screens, the MIPE collection was tested at 11-point dilutions (final concentrations range from 0.78 nM to 46 µM) and the NPC collection at 8-point dilutions (final concentrations range from 0.59 nM to 46 µM). Compounds tested in follow-up screens were assayed at 11-point dilutions. Cells were incubated for 48 hours, followed by addition of 3 µL of CellTiter-Glo (Promega). After a 15 min incubation at room temperature, samples were analyzed for luminescence intensity using a ViewLux High-throughput CCD imager equipped with clear filters.
Potency is read from the fitted curve at half-maximal effect.

| SMILES | Potency | activity change, negative = cytotoxic |
| --- | --- | --- |
| CCc1ccc(OCc2ccccc2C(=O)Nc2ccc3nc(C)cc(N)c3c2)cc1 | 9.27 µM (active) |  |
| O=C(NCc1ccncc1)C12C[C@H]3C[C@@H](C1)CC(c1ccc(Cl)cc1)(C3)C2 | 14.7 µM (active) |  |
| COc1ncc(-c2ccc3nccc(-c4ccnnc4)c3c2)cc1NS(=O)(=O)c1ccc(F)cc1F | 0.0369 µM (active) |  |
| COc1ccc2c(Oc3ccc(NC(=O)c4c(C)n(CC(C)(C)O)n(-c5ccccc5)c4=O)cc3F)ccnc2c1 | 23.3 µM (active) |  |
| COc1cc2ncnc(Nc3ccc(F)c(Cl)c3)c2cc1OCCCN1CCOCC1 | 26.9 µM (active) |  |
| CC(=O)Oc1cc2c(s1)CCN(C(C(=O)C1CC1)c1ccccc1F)C2 (stereo not drawn) | 14.7 µM (active) |  |
| COc1cc2nc(-c3ccc(N4CCN(C)CC4)cc3)nc(NCCN3CCOCC3)c2cc1OC | 0.414 µM (active) |  |
| CNC1CCC(N(Cc2cccc(-c3ccncc3)c2)C(=O)c2sc3c(F)ccc(F)c3c2Cl)CC1 (stereo not drawn) | 10.4 µM (active) |  |
| O=C1C(Cl)=C(NCCN2CCOCC2)C(=O)c2ncccc21 | 1.17 µM (active) |  |
| OC[C@H]1O[C@@H](n2cnc3c2NC=NC[C@@H]3O)C[C@H]1O |  | 25.7% (inactive) |
| O=C(O)c1ccc(-c2cc3cccnc3c(-c3ccc4nonc4c3)n2)cc1 | 7.37 µM (active) |  |
| CC[C@@H]1C=C(C)C[C@H](C)C[C@H](OC)[C@H]2O[C@@](O)(C(=O)C(=O)N3CCCC[C@@H]3C(=O)O[C@H](C(C)=C[C@@H]3CC[C@H](Cl)[C@H](OC)C3)[C@H](C)[C@@H](O)CC1=O)[C@H](C)C[C@H]2OC | 13.1 µM (active) |  |
| CCCCCCCCCCCC1=C(O)C(=O)C=C(O)C1=O |  | 10.3% (inactive) |
| CC(C)n1nc(-c2ccc3oc(N)nc3c2)c2c(N)ncnc21 | 0.0293 µM (active) |  |
| N[C@@]1(C(=O)O)CS(=O)(=O)[C@H]2[C@H](C(=O)O)[C@H]21 |  | 19.6% (inactive) |
| C=C1C(=O)[C@@]23C(CC[C@@H]1[C@H]2O)[C@@]12CO[C@]3(O)[C@@H](O)[C@@H]1C(C)(C)CC[C@@H]2O (stereo partly drawn) | 2.93 µM (active) |  |
| Cc1cc(OCCCc2c(C(=O)O)n(Cc3cccnc3)c3c(-c4c(COc5ccc(N6CCN([S+](C)(=O)[O-])CC6)cc5)nn(C)c4C)cccc23)cc(C)c1Cl | 1.04 µM (active) |  |
| CO[C@H]1C(=O)[C@]2(C)[C@@H](OC)C[C@H]3OC[C@@]3(OC(C)=O)[C@H]2[C@H](OC(=O)c2ccccc2)[C@]2(O)C[C@H](OC(=O)[C@H](O)[C@@H](NC(=O)OC(C)(C)C)c3ccccc3)C(C)=C1C2(C)C | 0.0165 µM (active) |  |
| CC1(C)CCC2=C(O1)c1ccccc1C(=O)C2=O | 8.27 µM (active) |  |

| SMILES | Potency | activity change, negative = cytotoxic |
| --- | --- | --- |
| Oc1ccc(C2CCN(c3ccnc4ccccc34)CC2)cc1O | 5.85 µM (active) |  |
| Cc1nnc(C(C)C)n1C1C[C@H]2CC[C@@H](C1)N2CC[C@H](NC(=O)C1CCC(F)(F)CC1)c1ccccc1 (stereo partly drawn) |  | 4.54% (inactive) |
| CO[C@H]1C[C@@H]2CC[C@@H](C)[C@@](O)(O2)C(=O)C(=O)N2CCCC[C@@H]2C(=O)O[C@H]([C@H](C)C[C@@H]2CC[C@H](OP(C)(C)=O)[C@H](OC)C2)CC(=O)[C@H](C)C=C(C)[C@@H](O)[C@@H](OC)C(=O)[C@H](C)C[C@H](C)C=CC=CC=C1C | 4.65 µM (active) |  |
| O=C1NC(=O)C(=Cc2ccc3c(c2)OC(F)(F)O3)S1 |  | -24.2% (inactive) |
| CC1(C)S[C@H]2[C@H](NC(=O)[C@@H](N)c3ccc(O)cc3)C(=O)N2[C@@H]1C(=O)O |  | 1.68% (inactive) |
| O=c1[nH]cnc2c1ncn2[C@H]1CC[C@@H](CO)O1 |  | 7.2% (inactive) |
| CC(=O)Nc1ccc([C@H](C)C(=O)Nc2ncc(C(C)C)s2)cc1 | 9.27 µM (active) |  |
| O=C(O)c1ccc(-c2c[nH]c3ncc(-c4ccccc4)cc23)cc1C1CCCC1 |  | 6.18% (inactive) |
| Nc1ncnc2c1ncn2[C@@H]1O[C@@H](CO)[C@H](O)[C@H]1O |  | 1.12% [at 29.5 µM] (inactive) |
| NS(=O)(=O)c1cccc2c1C(=O)c1cccc(O)c1C2=O | 0.657 µM (active) |  |
| CC[C@]1(O)C[C@@H]2CN(CCc3c([nH]c4ccccc34)[C@@](C(=O)OC)(c3cc4c(cc3OC)N(C)[C@H]3[C@@](O)(C(=O)OC)[C@H](OC(C)=O)[C@]5(CC)C=CCN6CC[C@]43[C@@H]65)C2)C1 | 82.7 nM (active) and 104 nM (active) |  |
| CC=C(C)C(=O)O[C@H]1C(C)=C[C@]23C(=O)[C@@H](C=C(CO)[C@@H](O)[C@]12O)[C@H]1[C@@H](C[C@H]3C)C1(C)C | 13.1 µM (active) |  |
| CN(C)C1CCN(C(=O)c2ccc(NC(=O)Nc3nc(N4CCOCC4)nc(N4CCOCC4)n3)cc2)CC1 | 0.0827 µM (active) |  |
| CC1(C)O[C@H]2C[C@@H]3[C@H]4CCC5=CC(=O)C=C[C@]5(C)[C@@]4(F)[C@@H](O)C[C@]3(C)[C@]2(C(=O)CO)O1 |  | -0.31% (inactive) |
| COc1ccc(-c2nc(N3CCOCC3)c3sc(CN(C)c4ncc(C(=O)NO)cn4)cc3n2)cn1 | 0.414 µM (active) |  |
| O=C1c2ccccc2-[n+]2ccc3c([nH]c4ccccc43)c21 | 2.08 µM (active) |  |
| COc1cc(N2CCC(N3CCN(C)CC3)CC2)ccc1Nc1ncc(Cl)c(Nc2ccccc2S(=O)(=O)C(C)C)n1 | 0.329 µM (active) |  |
| O=c1cc(-c2ccc(O)cc2)oc2cc(O)cc(O)c12 |  | 9.14% (inactive) |
| CO[C@H]1C=CC=C(C)C(=O)NC2=CC(=O)C(NCCN(C)C)=C(C[C@@H](C)C[C@H](OC)[C@@H](O)[C@@H](C)C=C(C)[C@@H]1OC(N)=O)C2=O | 7.37 µM (active) |  |
